From PubChem BioAssay
CYP2C19 activ – cytochrome P450 2C19 (human) activation. P33261. recombinant CYP2C19, luciferin-H EGE luminescence; active compounds read high; 0 = fully inhibited enzyme, 1 = untreated enzyme. activation factor at 5 µM. 96,000 tested, under 10 active;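 active = activation factor of at least 2 at 5 µM in the primary screen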;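 also: 0 = wells with 2.5 mM tranylcypromine and 1 = vehicle-only wells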
Target sequence (P33261 whole entry, looked up): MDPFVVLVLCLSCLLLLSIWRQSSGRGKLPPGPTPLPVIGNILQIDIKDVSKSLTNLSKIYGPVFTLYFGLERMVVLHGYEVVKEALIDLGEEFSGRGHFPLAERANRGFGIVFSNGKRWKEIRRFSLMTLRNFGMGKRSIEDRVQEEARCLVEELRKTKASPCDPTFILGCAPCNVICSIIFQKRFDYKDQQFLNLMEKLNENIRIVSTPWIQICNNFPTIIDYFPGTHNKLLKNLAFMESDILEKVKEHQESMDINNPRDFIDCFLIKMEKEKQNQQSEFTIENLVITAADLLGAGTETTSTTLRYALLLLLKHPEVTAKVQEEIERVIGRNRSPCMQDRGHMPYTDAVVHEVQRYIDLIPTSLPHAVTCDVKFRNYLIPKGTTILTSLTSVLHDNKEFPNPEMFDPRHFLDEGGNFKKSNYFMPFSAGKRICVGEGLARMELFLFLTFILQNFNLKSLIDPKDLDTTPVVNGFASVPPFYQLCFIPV
Measles CPE – protection of cells from measles virus | Measles virus-infected cells, CPE protection, absorbance | protection (pct of control), % at 4 µM | 140,000 tested, 1.5% active | AID 841; in the data active = protection mostly above about 24%, no sharp cut-off; inactive = mostly below about 26%
CYP2C19 inhib – blocks human cytochrome P450 2C19. inhibition, % at 5 µM. 96,000 tested, 21% active. CYP2C19 Supersomes, luciferin-H EGE luminescence, 30 min. P33261;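 active = CYP2C19 inhibition above a set limit at 5 µM in the primary screen, cut at about 50% in these data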;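 also: plate controls were negative control wells for no effect and 2.5 mM tranylcypromine positive control for full effect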
CYP2C9 inh – human CYP2C9 inhibition | CYP2C9 Supersomes, luciferin-H conversion, luminescence | inhibition, % at 5 µM | 96,000 tested, 20% active | AID 777;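 active = blocking of liver enzyme CYP2C9 beyond about 50% at 5 µM, limit read from the data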
CYP2C9 act – increases human cytochrome P450 2C9 activity. P11712. recombinant CYP2C9, luciferin-H conversion, luminescence; active compounds read high; factor 1 = untreated enzyme, 0 = blocked. activation factor at 5 µM. 96,000 tested, 1.4% active;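 active = activation factor of 2 or more for CYP2C9 at a 5 µM dose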;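 also: 0 = sulfaphenazole-blocked wells and 1 = vehicle-only wells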
The depositor's hits bear a star; · = not tested or not shown. Sampled rows, rich in hits. Any-hit rate of the full collection: about 22%.

SMILES	CYP2C19 activ	Measles CPE	CYP2C19 inhib	CYP2C9 inh	CYP2C9 act
Cc1cccc(CCNC(=O)c2cc(=O)[nH]c3ccc(Br)cc23)c1	·	1.8	·	·	·
CCC(CC)COC(=O)C(C#N)c1nc2ccccc2nc1N1CCN(CC)CC1 (configuration not stated)	0.2	1.9	81.9*	64.2*	0.4
COc1cc(-c2nnc(SCC#CCO)o2)cc(OC)c1OC	0.8	32.0	15.9	29.3	0.7
CC(C)OC(=O)c1c(NC(=O)CCn2nnc3ccccc32)sc2c1CCCC2	0.4	5.6	56.7*	82.3*	0.2
Cc1cc(-c2cccnc2)c(C#N)c(SCc2cccc(F)c2)n1	0.3	6.2	68.8*	-78.7	1.8
O=C(Nc1ccccc1)c1ccc(NCc2ccco2)c(S(=O)(=O)N2CCOCC2)c1	0.1	24.8	86.6*	90.4*	0.1
Cc1ccc(C)c2[nH]c(=O)c(CN(CC3CCCO3)C(=O)NC3CCCCC3)cc12 (configuration not stated)	0.7	18.1	28.9	72.5*	0.3
CC(=O)N1CCc2cc(S(=O)(=O)NC(C(=O)Nc3ccc4c(c3)OCCO4)C(C)C)ccc21 (configuration not stated)	0.6	10.8	38.9	51.7*	0.5
CCOC(=O)c1nn(-c2ccc(C)cc2)c(C)c1C(C)=O	0.1	24.8	87.6*	1.4	1
Cc1cccc(N2CCN(C(=O)c3ccc(N4CCCC4=O)cc3)CC2C)c1 (configuration not stated)	0.4	6.6	55.5*	29.4	0.7
CCc1nc(NCC(C)C)c(C#N)c2c1COC(C)(C)C2	0.9	18.9	8.4	19.1	0.8
Cc1nnc(SCC(=O)Nc2ccc(-c3nc4ccccc4s3)cc2)s1	·	13.9	·	·	·
CC1CN(C(=O)N[C@@H](Cc2ccccc2)C(=O)O)CC(C)O1 (some centres not stated)	1	3.9	-4.8	-3.2	1
N=c1oc2ccccc2cc1-c1nc2ccccc2c(=O)[nH]1	0.7	9.6	27.3	18.6	0.8
C[n+]1ccn(CC(=O)c2ccc(Br)cc2)c1	·	5.6	·	·	·
COc1ccc(-c2nc(-c3ccccc3OC)no2)cc1OC	0.4	5.3	61.1*	-51.6	1.5
COc1ccc(-n2c(=S)[nH]c3ccccc32)cc1	0.5	33.9	53.8*	-63.5	1.6
CCCN(C(=O)c1ccco1)c1nnc(-c2ccncc2)s1	·	6.7	·	·	·
O=C1c2ccccc2C(=O)N1CCCCN(C(=O)c1cc([N+](=O)[O-])cc([N+](=O)[O-])c1)c1ccc(Cl)cc1	·	3.8	·	·	·
O=C(Nc1cc(S(=O)(=O)N2CCCCC2)ccc1O)c1ccccc1NS(=O)(=O)c1ccc(F)c(F)c1	·	5.0	·	·	·
CCn1c(C(=O)N2CCC(Cc3ccccc3)CC2)cc2sccc21	0.4	28.4	59.3*	57.7*	0.4
Cc1ccccc1OCCCn1c(=O)sc2ccccc21	0.7	1.9	32.7	54.9*	0.5
CCNC(=O)OCCC12CC3CC(CC(C3)C1)C2	·	8.8	·	·	·
c1ccc(-n2cnc3cc(NCc4ccncc4)ccc32)cc1	0	4.8	99.4*	94.2*	0.1
COc1ccc(C(=O)CSc2n[nH]c(-c3ccncc3)n2)cc1[N+](=O)[O-]	·	14.1	·	·	·
SMILES	CYP2C19 activ	Measles CPE	CYP2C19 inhib	CYP2C9 inh	CYP2C9 act
Brc1ccc(-c2nnc3n2CCCCC3)cc1	0.8	10.0	21.5	-3.4	1
Cc1c(Cl)c(C(=O)NNC(=S)NCc2ccco2)nn1C	·	17.2	·	·	·
Cc1sc2ncn(C(C)C(=O)OC3CCCCC3)c(=O)c2c1C (configuration not stated)	0.7	6.1	31.8	24.9	0.8
COC(=O)C1=C(C)NC(C)=C(C(=O)OC)C1c1cc2ccc(C)cc2[nH]c1=O	0.6	29.6	40.4	17.5	0.8
COc1ccc(OCc2nc(N)nc(Nc3ccccc3)n2)cc1	0.3	5.2	67.5*	69.9*	0.3
CC(=Nc1ccccc1C)C1=C(O)CSC1=O	0.2	5.9	75.3*	23.2	0.8
O=C(NC(=S)NCc1ccc2c(c1)OCO2)c1ccccc1	·	4.9	·	·	·
CNC(=S)N1N=C(c2ccc(Br)cc2)CC1c1ccc(Br)cc1 (configuration not stated)	0	4.1	98.1*	94.6*	0.1
Cc1nn(-c2ccccc2)c(C)c1P(=O)(c1ccccc1)N(C)C (configuration not stated)	0.8	5.2	17.0	26.3	0.7
Cc1ccc(S(=O)(=O)N2CCCC(c3nc(-c4ccc(C)o4)no3)C2)cc1 (configuration not stated)	0.1	51.5	90.5*	82.6*	0.2
Cc1nc(NCc2ccco2)c2c3c(sc2n1)CCC3	0.8	6.0	17.6	22.1	0.8
CC(C)(C)c1ccc(-c2noc(CCC(=O)NCC3CCCO3)n2)cc1 (configuration not stated)	0.4	18.9	64.7*	47.6	0.5
CCOc1cc(C2C(C#N)=C(N)Oc3n[nH]c(CC)c32)ccc1OCCN1CCOCC1 (configuration not stated)	·	4.5	·	·	·
N/C(=N\OC(=O)Nc1ccccc1)c1ncc(C(F)(F)F)cc1Cl	0.7	3.7	33.6	22.8	0.8
Cc1noc(C)c1C(c1ccccc1)c1ccccc1	0.1	16.9	94.4*	76.2*	0.2
O=S(=O)(Nc1nc2ccccc2nc1NCCO)c1cccc(Cl)c1	0.8	10.1	15.5	98.9*	0
CCOc1cc(C2C(C(=O)OC)=C(C)N=C3SC(C)C(=O)N32)ccc1OC(C)=O (configuration not stated)	0.4	1.2	63.8*	59.2*	0.4
CCOc1ccc(Nc2nc(Cc3nnc(SCC(=O)NCC4CCCO4)n3C)cs2)cc1 (configuration not stated)	0.9	10.3	14.1	36.6	0.6
CC(C)n1c(SCc2ccccc2F)nc2c1c(=O)n(C)c(=O)n2C	0.4	6.1	59.6*	73.7*	0.3
COc1ccc(CNC(=O)CN(c2cccc(OC)c2)S(C)(=O)=O)cc1	0.1	·	86.7*	16.9	0.8
N#CCCn1c2ccccc2c2nc3ccccc3nc21	1.1	16.8	-12.4	8.0	0.9
O=C(NCCc1ccccc1)C1CCCN(S(=O)(=O)c2cccs2)C1 (configuration not stated)	0.5	21.7	45.4	85.5*	0.1
O=C(NCC1CCCO1)c1onc(CSc2ccc(F)cc2)c1C(=O)O (configuration not stated)	0.9	3.9	14.6	14.4	0.9
CCC1(CC)N([O-])C(C)=C(c2ccccc2)[N+]1=O	1	3.8	1.3	4.9	1
CC(C)Cn1c(C(C)C)nc([N+](=O)[O-])c1S(=O)(=O)c1ccc(F)cc1	0.3	26.1	66.4*	13.1	0.9
CCCCC(=O)Nc1cccc(NC(=S)NC(=O)C(C)C)c1	·	11.1	·	·	·
